In all, about 4,400 compounds went through this assay and about 3,700 (84%) were called active.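 The calls were made as follows: active = inhibition above about 39% in either of two replicate wells at 20 µM (limit read from the data); inactive = the rest.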 The set was probably picked from earlier hits. Only a sample is shown.

As a reminder, the inhibition is how much of the control response was suppressed.

A short description of the test: growth inhibition of tim23-1 ts yeast, retest – luminescence, single concentration, confirmation (AID 463218).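 Also: temperature-sensitive tim23-1 mutant grown at 25 °C; 0% = DMSO wells with yeast and 100% = medium wells without yeast.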 The settings on record: S. cerevisiae tim23-1 growth, BacTiter-Glo luminescence, 24 h; at 20 µM; active compounds read high.
For `CCCCC(CC)CNC(=O)C(=O)C1C(=O)Nc2ccccc21` (configuration not stated), the inhibition is 41.6% (active).

For `Oc1ccc2ccccc2c1C=Nc1ccccc1`, the inhibition is 65.5% (active).

`Cc1cc(C(=O)N/N=C\C(Br)=C\c2ccccc2)c(C)o1`: the inhibition is 50.8% (active).

Turning to `O=C(Nc1nc(-c2ccco2)c(-c2ccco2)s1)c1ccco1`, the inhibition was 77.3% (active).

Regarding `COc1cc(/C=N/Nc2nc3ccccc3s2)ccc1O`, the inhibition was 33.5% (inactive).

Consider `CC(=NCc1ccc2c(c1)OCO2)C1=C(O)c2ccccc2C1=O`, for which the inhibition is 67.6% (active).

Regarding `CC1(C)C2CCC1(C)C(OC(=O)c1ccc(O)cc1)C2` (configuration not stated), the inhibition is 58% (active).

Consider `Oc1ccc(Br)cc1/C=N/Nc1ccccn1`, for which the inhibition was 65.5% (active).

Take `Cc1ccccc1C(=O)NC(=S)NC1CC1`: the inhibition is 12.2% (inactive).

`Oc1c(Cl)cc(Cl)c(Cl)c1Cc1c(O)c(Cl)cc(Cl)c1Cl`: the inhibition was 95.3% (active).

As for `Cc1cccc(Nc2nc(-c3ccccc3)cs2)n1`, the inhibition is 23.9% (inactive).

With `Cc1ccc(-c2nn(C(C)(C)C)c3ncnc(N)c23)cc1`, the inhibition was 65.7% (active).

Turning to `Cc1nn(Cc2ccc(Cl)c(Cl)c2)c(C)c1NC(=O)c1cc(C2CC2)on1`, the inhibition is 59.7% (active).

In the case of `CC(C)c1ccc(NC(=S)NC2CC3C=CC2C3)cc1` (configuration not stated), the inhibition was 36.4% (inactive).

In the case of `Fc1ccccc1-c1cc2cc3c(cc2cn1)OCO3`, the inhibition was 59% (active).

`CCOc1cc(/C=C2\SC(N3CCCC(C)C3)=NC2=O)ccc1O` (configuration not stated): the inhibition is 43% (active).

Consider `Oc1c(CN2CCN(c3ccc(F)cc3)CC2)cc(Cl)c2cccnc12`, for which the inhibition was 54.9% (active).

As to `COc1ccc(NC(=O)Nc2cccc3cccnc23)cc1`, the inhibition is 42.3% (active).

On to `Cc1cccc(/C(N)=N/OC(=O)c2ccccc2Cl)c1`, for which the inhibition was 75.3% (active).

As for `Cc1ccc(Oc2cnn(-c3ccccc3)c(=O)c2Br)cc1`, the inhibition was 39.4% (active).

With `COc1ccc(CNC(=O)/C(C#N)=C/c2cccc(OC)c2OC)cc1`, the inhibition is 76.6% (active).

`COc1cccc(-c2sc3ccc(OC)cc3c2-c2ccc(OCCN3CCCCC3)cc2)c1`: the inhibition was 23.4% (inactive).

As for `O=C(Oc1c(-c2ccco2)oc2ccccc2c1=O)c1cccnc1`, the inhibition was 67.5% (active).

Take `O=C(c1cc(-c2cccc(O)c2)on1)N1CCc2ccccc2C1`: the inhibition was 48.2% (active).

For `COc1ccc(C(=O)NCC(=O)N/N=C/c2ccc([N+](=O)[O-])o2)cc1OC`, the inhibition was 75.6% (active).

Regarding `O=C1CSC(=S)N1c1ccc(Cl)c(Cl)c1`, the inhibition is 76% (active).

Take `O=C(Nc1cccc(F)c1)NC1CCCCCCC1`: the inhibition was 39.9% (active).

On to `CC1CC2=C(CC1/C=N/NC(N)=S)C(C)(C)CCC2` (configuration not stated), for which the inhibition was 43.6% (active).

`O=C(N/N=C\c1cccc(Br)c1)c1ccccc1-n1cccc1`: the inhibition is 50.8% (active).

For the compound `C/C(=N/NC(=O)c1cc(Cl)ccc1O)C12CC3CC(CC(C3)C1)C2`, the inhibition was 59.9% (active).

`c1ccc(-c2nnc3n2NC(c2ccc4c(c2)OCO4)S3)cc1` (configuration not stated): the inhibition was 43.8% (active).

Take `Cc1nc2sc(C(=O)c3ccccc3)c(N)c2c2c1CCCC2`: the inhibition is 54.4% (active).

Take `Cc1ccccc1C1=N/C(=C/c2cccnc2)C(=O)O1`: the inhibition is 57% (active).

On to `Cn1c(=O)c(C(=O)Nc2ncccn2)c(O)c2ccccc21`, for which the inhibition was 53.4% (active).

As to `c1ccc(-c2nc(NCc3ccco3)c3ccccc3n2)cc1`, the inhibition was 64.7% (active).

`Cc1nn(CC(=O)Nc2nc3ccccc3s2)c(C)c1[N+](=O)[O-]`: the inhibition is 54% (active).

Turning to `CCOc1ccc(NC(=O)CCC(=O)N/N=C/c2ccc([N+](=O)[O-])s2)cc1`, the inhibition was 76.9% (active).

The values are drawn from PubChem BioAssay AID463218 (Sanford-Burnham Center for Chemical Genomics, 2010).
